Measured values from the supplement of paper PMC12645437, “Orthogonal IMiD-Degron Pairs Induce Selective Protein Degradation in Cells” (ACS Chemical Biology, 2025).
The full ranking holds about 8,300 sequences; the median of “log2 fold change of degron read counts, EGFP-low vs EGFP+ sorted cells (limma voom), compound-induced degradation” is about -1.1, and the highest 2% start at about 3.2. The list comes from a sample in which the highest values are over-represented; it also holds similar and randomly drawn sequences.

T1: CRBN, Q96SW2
T1 chain: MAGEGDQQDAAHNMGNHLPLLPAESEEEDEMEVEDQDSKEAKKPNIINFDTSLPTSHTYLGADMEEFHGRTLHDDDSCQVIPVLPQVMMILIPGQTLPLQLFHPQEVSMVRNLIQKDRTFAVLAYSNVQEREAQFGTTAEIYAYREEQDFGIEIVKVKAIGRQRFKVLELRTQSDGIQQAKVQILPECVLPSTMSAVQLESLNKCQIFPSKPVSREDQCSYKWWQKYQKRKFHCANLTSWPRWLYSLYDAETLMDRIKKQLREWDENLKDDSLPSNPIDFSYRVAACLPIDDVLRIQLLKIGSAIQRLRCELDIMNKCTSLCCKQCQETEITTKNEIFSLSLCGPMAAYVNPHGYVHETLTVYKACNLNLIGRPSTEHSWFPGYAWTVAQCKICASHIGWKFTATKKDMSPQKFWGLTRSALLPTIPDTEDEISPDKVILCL

B1: 46F_47I_49N_50Q_52G_53A_54M_55F_67L_, Q9UKT9 (peptide)
chain: FICNQCGAMFTQKGNLLRHIKL
B2: 46F_47S_49P_50I_52G_53H_54C_55F_67L_, Q9UKT9 (peptide)
chain: FSCPICGHCFTQKGNLLRHIKL
B3: 46F_47L_49N_50I_52G_53A_54H_55F_67L_, Q9UKT9 (peptide)
chain: FLCNICGAHFTQKGNLLRHIKL
B4: 46F_47F_49S_50V_52G_53H_54T_55F_67L_, Q9UKT9 (peptide)
chain: FFCSVCGHTFTQKGNLLRHIKL
B5: 46F_47N_49N_50Q_52G_53A_54K_55F_67L_, Q9UKT9 (peptide)
chain: FNCNQCGAKFTQKGNLLRHIKL
B6: 46F_47Q_49N_50Q_52G_53H_54Y_55F_67L_, Q9UKT9 (peptide)
chain: FQCNQCGHYFTQKGNLLRHIKL
B7: 46F_47Y_49N_50Q_52G_53A_54T_55F_67L_, Q9UKT9 (peptide)
chain: FYCNQCGATFTQKGNLLRHIKL
B8: 46F_47H_49D_50Q_52G_53A_54W_55F_67L_, Q9UKT9 (peptide)
chain: FHCDQCGAWFTQKGNLLRHIKL
B9: 46F_47Y_49E_50I_52G_53R_54D_55F_67L_, Q9UKT9 (peptide)
chain: FYCEICGRDFTQKGNLLRHIKL
B10: 46F_47Q_49D_50Q_52G_53A_54Q_55F_67L_, Q9UKT9 (peptide)
chain: FQCDQCGAQFTQKGNLLRHIKL
B11: 46F_47F_49E_50I_52G_53H_54M_55F_67L_, Q9UKT9 (peptide)
chain: FFCEICGHMFTQKGNLLRHIKL
B12: 46F_47E_49N_50Q_52G_53A_54Y_55F_67L_, Q9UKT9 (peptide)
chain: FECNQCGAYFTQKGNLLRHIKL
B13: 46F_47M_49E_50I_52G_53H_54V_55F_67L_, Q9UKT9 (peptide)
chain: FMCEICGHVFTQKGNLLRHIKL
B14: 46F_47K_49N_50I_52G_53A_54W_55F_67L_, Q9UKT9 (peptide)
chain: FKCNICGAWFTQKGNLLRHIKL
B15: 46F_47Y_49P_50I_52G_53A_54K_55F_67L_, Q9UKT9 (peptide)
chain: FYCPICGAKFTQKGNLLRHIKL
B16: 46F_47C_49P_50I_52G_53A_54P_55F_67L_, Q9UKT9 (peptide)
chain: FCCPICGAPFTQKGNLLRHIKL
B17: 46F_47C_49N_50I_52G_53A_54P_55F_67L_, Q9UKT9 (peptide)
chain: FCCNICGAPFTQKGNLLRHIKL
B18: 46F_47D_49P_50I_52G_53A_54P_55F_67L_, Q9UKT9 (peptide)
chain: FDCPICGAPFTQKGNLLRHIKL
B19: 46F_47L_49P_50I_52G_53A_54P_55F_67L_, Q9UKT9 (peptide)
chain: FLCPICGAPFTQKGNLLRHIKL
B20: 46F_47C_49P_50I_52G_53A_54D_55F_67L_, Q9UKT9 (peptide)
chain: FCCPICGADFTQKGNLLRHIKL
B21: 46F_47Y_49P_50I_52G_53A_54D_55F_67L_, Q9UKT9 (peptide)
chain: FYCPICGADFTQKGNLLRHIKL
B22: 46F_47Y_49P_50I_52G_53A_54P_55F_67L_, Q9UKT9 (peptide)
chain: FYCPICGAPFTQKGNLLRHIKL
B23: 46F_47V_49P_50I_52G_53A_54P_55F_67L_, Q9UKT9 (peptide)
chain: FVCPICGAPFTQKGNLLRHIKL
B24: 46F_47C_49D_50I_52G_53A_54M_55F_67L_, Q9UKT9 (peptide)
chain: FCCDICGAMFTQKGNLLRHIKL
B25: 46F_47W_49N_50V_52G_53A_54C_55F_67L_, Q9UKT9 (peptide)
chain: FWCNVCGACFTQKGNLLRHIKL
B26: 46F_47Y_49N_50Q_52G_53H_54A_55F_67L_, Q9UKT9 (peptide)
chain: FYCNQCGHAFTQKGNLLRHIKL
B27: 46F_47L_49D_50I_52G_53A_54S_55F_67L_, Q9UKT9 (peptide)
chain: FLCDICGASFTQKGNLLRHIKL
B28: 46F_47N_49D_50I_52G_53A_54E_55F_67L_, Q9UKT9 (peptide)
chain: FNCDICGAEFTQKGNLLRHIKL

Biological target: T1, CRBN, Q96SW2
Experiment: log2 fold change of degron read counts, EGFP-low vs EGFP+ sorted cells (limma voom), compound-induced degradation; higher = more compound-induced degradation of the degron-EGFP fusion; degrons are variants of IKZF1/3 zinc finger 2; compound dose not given here
Details: Jurkat, 18 h
[1] = compound: compound 19 (5-tert-butyl-thalidomide)
[2] = compound: compound 22 (5-morpholino-thalidomide)
[3] = compound: compound 33 (diphenyl IMiD analogue)
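Further: pooled lentiviral library of zinc finger degron-EGFP fusions in mCherry-positive Jurkat cells, FACS-sorted after compound exposure, with degron abundance counted by next-generation sequencing.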

Row | Sequence | log2 fold change of degron read counts [1] | log2 fold change of degron read counts [2] | log2 fold change of degron read counts [3] | log2 fold change of degron read counts (compound: thalidomide)
1 | B1 | -2.72 | -2.75 | -0.507 | -1.6
2 | B2 | -2.27 | -2.66 | -1.41 | -1.81
3 | B3 | -1.65 | -2 | -0.489 | -0.376
4 | B4 | -1.42 | -2.35 | -2.3 | -2.45
5 | B5 | -2.03 | -2.67 | -2.17 | -1.99
6 | B6 | -3.07 | -2.91 | -2.9 | -2.48
7 | B7 | -1.8 | -0.678 | -1.33 | -2.43
8 | B8 | -2.39 | -3.42 | -2.72 | -2.68
9 | B9 | -2.29 | -2.76 | -1.95 | -2.67
10 | B10 | -2.81 | -1.76 | -1.35 | 0.414
11 | B11 | -1.68 | -2.18 | -1.72 | -2.01
12 | B12 | -2.64 | -2.84 | -1.48 | -1.4
13 | B13 | -2.94 | -3.04 | -2.18 | -2.54
14 | B14 | -1.98 | -2.92 | -2.11 | -1.78
15 | B15 | 2.61 | 3.07 | 1.08 | 0.503
16 | B16 | 3.65 | 3.16 | 2.16 | 2.67
17 | B17 | 3.01 | 2.73 | 1.32 | 1.86
18 | B18 | 2.88 | 1.73 | 1.54 | 2.15
19 | B19 | 2.02 | 2.98 | 2.65 | 3.18
20 | B20 | 1.61 | 1.1 | 1.77 | 1.6
21 | B21 | 1.73 | 1.44 | 1.25 | -0.522
22 | B22 | 3.63 | 3.27 | 2.84 | 2.2
23 | B23 | 2.4 | 3.68 | 2.3 | 3.49
24 | B24 | 0.674 | 0.00358 | 0.721 | -0.808
25 | B25 | 1.84 | 2.89 | 1.57 | -0.431
26 | B26 | -2.34 | -2.37 | -2.98 | -2.66
27 | B27 | 0.329 | -1.41 | 0.103 | -0.525
28 | B28 | 0.228 | -1.87 | -2.21 | -2.45
